# Laboratory results: the supplement of paper PMC6555819
# What was measured:
# Assay in all cases: PBM binding z-score (relative to random genomic background probes); higher = stronger binding; sequences stand for … in GC…GCGATTGACAGCGTAGAATGAAGG
# [1] = system: RARb homodimer (NR concentration 270 nM)
# How it was run: (§1)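 Binding buffer was PBS pH 7.4 with 2% milk, 0.02% Triton X-100, 1 mM DTT, 0.2 mg/mL BSA and 0.4 mg/ml salmon testes DNA. In it, ligand-free nuclear receptor dimers were incubated 1 h on custom Agilent 4×180K protein-binding microarrays carrying double-stranded probes. Antibodies against each partner (one per run) detected binding, and z-scores were calculated against random background probes after regression normalization of scanned fluorescence.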
# [2] = system: RARg:RXRa (NR concentration 270 nM, RXRa partner concentration 90 nM)
# How it was run: as §1
# [3] = system: RARg homodimer (NR concentration 270 nM)
# How it was run: as §1
# [4] = system: RXRa DBDmut IVT, anti-RXR (DBD mutation: RXRa K156A/R161A, NR concentration 90 nM)
# How it was run: as §1
# [5] = system: RXRa homodimer (NR concentration 180 nM)
# How it was run: as §1
# [6] = system: THRa:RXRa (NR concentration 90 nM, RXRa partner concentration 90 nM)
# How it was run: as §1
# [7] = system: THRa homodimer (NR concentration 90 nM)
# How it was run: as §1
# [8] = system: VDR homodimer (NR concentration 270 nM)
# How it was run: as §1
Sequence,PBM binding z-score [1],PBM binding z-score [2],PBM binding z-score [3],PBM binding z-score [4],PBM binding z-score [5],PBM binding z-score [6],PBM binding z-score [7],PBM binding z-score [8]
ACTCGCAGGCCAAGGGTCACTCAAGATTAGTCCG,3.81,4.36,3.98,1.03,3.97,2.95,0.204,0.901
GATACAGGGTCACGGCCAGAGTACGCGTATTGAT,3.98,6.54,6.18,2.92,7.78,4.17,2.03,3.26
CGAACTAGTTCATCCAGGACAGTGAATACATTGA,0.846,1.12,1.39,3.28,0.593,2.23,1.07,3.24
TATACAGTGTCAAAGGCCAGAGTACGAATGTCGA,1.59,1.53,1.65,-0.125,1.49,0.336,-0.189,0.636
GCATATCGGTAATACAAGGTGAAAGTCCGATTGT,0.774,0.308,0.268,0.112,0.446,3.07,0.911,-0.28
GTACCAAGGCGAATAGGTCGTTGATGAGTAGGCG,0.278,0.265,0.191,-0.465,0.543,0.0285,-0.524,-0.0798
CGTCAAGGTTCAAGGTAACGTAACAGAAAGCAGC,1.73,3.11,2.71,4.1,3.11,2.61,1.01,3.6
TTACCAAGGTGAGCTGAGGTCGCTGATCCAACTC,1.76,1.33,1.22,-0.393,1.2,4.95,2.17,0.556
CCGAGTAGGTTCTGGGGCATTCAGGCAACGGTGA,0.469,-0.508,-0.495,-0.0942,-0.58,0.118,0.0185,0.0206
AATACAGGGTCACTAGGCCAGCGTAGGTACGAAT,3.58,5.12,4.78,2.81,5.29,3.48,1.43,2.28
CTACCAAGGTGAACAAGGTCGTTCATTACTATTC,2.93,2.18,1.75,2.32,2.27,3.56,2.2,3.38
ACGGACAGGTGAGTGAAGGTAACTCAGCTGGACG,0.226,0.31,0.674,-0.495,0.344,1.69,-0.483,-0.502
CCTAATGGGCCAAAGGTCATTGATTCCAATGCTC,4.39,5.84,5.06,1.72,7.11,3.26,0.623,1.9
CCTATTGGGCCACGAAAGGTCATTGATTCAGTGA,4.4,4.95,4.66,0.751,5.29,4.08,0.834,2.26
CCGACTGGGGCAGAAGGGTTACCATACCATCCGG,1.08,0.666,0.787,-1.36,0.641,0.0428,-0.605,-0.332
TCTTGTAGTTCAAAGGTTAAGAAAGCCGAAGCCT,2.54,4.81,2.39,2.69,6.78,2.53,-0.0884,1.9
TCTTGTAGATCGACAGGAGGTTAAGAAAGATCGA,0.302,0.34,0.0753,0.223,0.86,0.713,-0.764,-0.181
CCTATTAGTTGACCATAAGGGCAACCGAAGCTCG,2.05,1.31,0.855,0.655,1.02,2.02,1.34,1.07
ACTTACGGGTCACCGAGGTTATAGCACGCGTATA,4.01,6.34,5.96,2.78,7.33,4.24,1.45,4.59
TCGAGTAGGTTGGGGGCATTCAGAATGGCGTCGA,1.42,1.32,0.732,1.74,1.57,2.11,1.52,3.27
CTACCAAGGTGAACAAAGTCGTTGATTACTATTC,0.608,0.623,0.808,0.695,0.378,1.69,0.927,0.24
CGTCCAAAGTCAAGGTCAGTGAAAGAGACTCGAA,3.54,3,3.58,1.13,2.53,3.03,2.06,1.29
CCTGCTAGGTCATGGTAAGCTAATCTACAGTATG,2.79,3.8,4.48,1.84,2.62,2.98,1.22,-0.214
TCATATAGGTAAATGCTAGATGAAAGTCCGATCT,-0.248,0.314,0.454,1.15,0.617,-0.0472,-0.457,0.317
ACTATTAGTTGAGAGGAGGGCAACCGATAGGTTG,1.1,0.586,0.81,0.0671,0.396,1.32,-0.435,0.461
TCATATAGGTAATACAGGTGAACGTCGGCATCTA,0.903,0.819,0.771,1.86,1.55,1.18,0.563,0.482
TCATATAGGTATTACAGGTGAAAGTCGGCATCTA,0.804,0.652,0.438,1.81,1.35,0.854,0.684,0.524
GGAACGAGGGTAAAGTTGATAGCATCTGTCGACG,0.332,0.683,0.562,0.929,0.974,0.383,-0.45,0.411
